Laboratory results from PubChem BioAssay (NCI).
Compounds without any hit were thinned out: in the full panel of roughly 83,000, 20% have a hit.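 Compound tested at a single concentration for 48 hours in 96-well plates; a percent growth value below 10 was scored as active.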 Values without a mark were called inactive. Activity calls are given as the source filed them.

What follows are molecules tested on HL-60(TB) leukemia (assay: NCI-60 one-dose screen, 48 h (100 = growth as untreated, 0 = no growth, -100 = all killed)). Conditions: 10 µM unless noted.
Cc1ccc(/C=C2\CN(C(=O)C(Cl)Cl)C/C(=C\c3ccc(C)cc3)C2=O)cc1 was tested, and the growth was -21% (active).
COc1cc(/C=C2\C(=O)Nc3ccc(N(C)C)cc32)cc(OC)c1OC showed a growth of 27.5%.
In the case of CC(=O)N1N=C(c2ccc(Nc3nc(Nc4ccc(F)cc4)nc(Nc4ccc(Cl)cc4)n3)cc2)CC1c1ccc(N(C)C)cc1 (centres undefined), the growth is reported as 19%.
In the case of COc1cccc(-c2cc3c(O)cc(C#N)cc3[nH]2)c1, the growth is reported as 21.3%.
CC1(C)N=C(N)N=C(N)N1c1ccc(OCC(=O)Nc2ccccc2)c(Cl)c1 showed a growth of 13.8%.
In the case of COc1cccc(-c2nc3sccn3c2-c2ccnc(NCCNS(=O)(=O)c3cccc(F)c3)c2)c1, the growth is reported as -1.8% (active).
For CCOC(=O)c1sc(-c2ccc(OS(=O)(=O)c3ccccc3[N+](=O)[O-])c(C=O)c2)nc1C, the growth was 73.3%.
For CNc1ccccc1C(N)=O, the growth was 114%.
For N#CC1c2ccccc2C=CN1C(=O)N(c1ccccc1)c1ccccc1 (centres undefined), the growth was -8.07% (active).
In the case of c1ccc(-c2nc(Nc3ccc(-c4nc5ccccc5[nH]4)cc3)nc(N3CCOCC3)n2)cc1, the growth is reported as -32.7% (active).
With CCn1cc(C2NC(=O)c3ccccc3N2)c2cccc(C)c21 (centres undefined) the growth was -56.2% (active).
With COCCn1cc(-c2nc(-c3cn(CCOC)c4ncccc34)cs2)c2ccccc21 the growth was 114%.
In the case of CN1CCN(CCCOc2ccc3nc(Nc4ccc(Cl)c(C(F)(F)F)c4)ccc3c2)CC1, the growth is reported as 63.7%.
In the case of CCOC(=O)Nc1nc2ccc(SCC(C)C)cc2s1, the growth is reported as 11.6%.
Molecule NC(=O)CC(NC(=O)COc1ccc(Cl)cc1Cl)C(=O)O (centres undefined) has a growth of 109%.
Nc1c(C(=O)C[C@@H](N)CO)ccc2c1C(=O)CCO2 gave a growth of 51.9%.
With COc1ccccc1/C(C)=N/NC(=O)CSc1nc2ccccc2c(=O)n1Cc1ccc(S(N)(=O)=O)cc1 the growth was 101%.
With CCCCCCCCCCCC(=O)NCCC[N+](C)(C)CC(=O)[O-] the growth was 101%.
c1csc(-c2nc(-c3cc4ccccc4c(N4CCOCC4)n3)cs2)c1 showed a growth of 121%.
O=C(CSc1nnc(-c2ccc(Cl)cc2)o1)c1ccccc1 was tested, and the growth was 90.9%.
In the case of CCCOC(=O)c1nc(N(CC2CCCCC2)C(=O)NC)sc1/N=C/c1ccccc1, the growth is reported as -9.46% (active).
In the case of N#CC1=C(N)Oc2c(sc3c(F)cccc23)C1c1ccc(Cl)cc1 (centres undefined), the growth is reported as -6.14% (active).
With COc1cccc(C(Cc2ccccc2)Nc2ccccc2)c1OC (centres undefined) the growth was 96.3%.
Work on O=C(CSc1nc2ccc([N+](=O)[O-])cc2[nH]1)Nc1cccc(Cl)c1 yielded a growth of 16.9%.
